A selection: hits, their analogues and other compounds. The true share with any hit is near 3.8%.
Bfl-1 A1 inh = inhibitors of the anti-apoptotic protein A1, read as caspase activation; MEF A1-2A-BIM cells, Caspase-Glo 3/7 luminescence, 3 h; percent of clofoctol response, vehicle zero; caspase activation, % (test concentration not listed); 330,000 tested, 0.066% active; AID 2462;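 active = over half of replicate activation scores above 10%, or exactly half above 10 with the replicate mean above 10; inconclusive = replicate mean below 10 yet half the replicates above 10; inactive = over half of replicates below 10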
Beta cell apopt = blocks beta cell apoptosis; 300,000 tested, 0.8% active; protection from apoptosis, % (concentration not given with the values); INS-1E cytokine-induced death, ATP luminescence, 48 h; percent of positive-control rescue, neutral wells zero;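 active = Every replicate reaches about 75%, or at least half do and their mean reaches it too, limit read from the data; inconclusive = At least half of replicates reach the limit but their mean does not; inactive = Under half of replicates reach the limit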;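 also: 0% = cytokine-treated negative control wells and 100% = positive control rescue; higher means more ATP so stronger rescue from cytokine killing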
NTR1 ag = activates human neurotensin receptor 1; P30989; NTR1-U2OS beta-arrestin-GFP spot imaging, agonist mode; activation, % at 20 µM; 330,000 tested, 0.17% active;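 active = activation at or above 40% of the spot to cytoplasm intensity ratio, with at least 20 cells analyzed; inconclusive = wells under 20 cells, flagged as cytotoxic or low count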;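 also: 0% = DMSO without peptide and 100% = 100 nM NTR1 peptide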
Target sequence (P30989 whole entry, looked up): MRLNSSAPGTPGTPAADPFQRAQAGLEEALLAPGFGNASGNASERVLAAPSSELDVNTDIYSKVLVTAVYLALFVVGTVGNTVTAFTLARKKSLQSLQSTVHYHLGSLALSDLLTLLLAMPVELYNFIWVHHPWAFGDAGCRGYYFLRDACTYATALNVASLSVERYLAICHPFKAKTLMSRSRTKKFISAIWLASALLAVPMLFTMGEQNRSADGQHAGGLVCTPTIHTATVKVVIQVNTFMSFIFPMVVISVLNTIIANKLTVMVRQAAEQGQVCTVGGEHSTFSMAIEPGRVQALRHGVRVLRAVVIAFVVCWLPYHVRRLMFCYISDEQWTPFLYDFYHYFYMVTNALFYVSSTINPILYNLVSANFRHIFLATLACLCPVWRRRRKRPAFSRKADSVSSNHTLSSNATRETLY
Mdm2-MdmX inh = disrupts the human Mdm2-MdmX interaction | O15151+Q00987 | SaOS-2 split-luciferase Mdm2/MdmX complementation, luminescence | inhibition, % at 8 µM | 330,000 tested, 3% active | AID 485346;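 active = inhibition of at least 50% at 8 µM in the primary screen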
697 NFkB inh = lowers PMA/ionomycin-induced NF-kB signal in 697 B cells; 697 B-cell NF-kB luciferase reporter, 16 h; inhibition, % at 4 µM; 330,000 tested, 0.33% active; in the data active = inhibition above about 35%
Jurkat NFkB inh = inhibitors of the PMA/ionomycin-induced NF-kB reporter in Jurkat cells; AID 435003; inhibition, % at 4 µM; 330,000 tested, 0.53% active; PMA/ionomycin-induced NF-kB luciferase reporter, luminescence; in the data active = inhibition above about 50%
Jurkat NFkB conf = inhibitors of the PMA/ionomycin-induced NF-kB reporter in Jurkat cells, retest. inhibition, % at 4 µM. shares compounds with Jurkat NFkB inh. 2,700 tested, 27% active. Jurkat NF-kB luciferase, 16 h;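 active = inhibition reaching about 45% at 4 µM in either replicate, limit read from the data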;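 also: plate controls were PMA/ionomycin stimulated DMSO wells for no effect and unstimulated DMSO wells for full effect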
697 NFkB conf = inhibitors of the PMA/ionomycin-induced NF-kB reporter in 697 B cells, retest | shares compounds with 697 NFkB inh | 697 B-cell NF-kB luciferase, 16 h | inhibition, % at 4 µM | 2,000 tested, 35% active | AID 449746; in the data active = inhibition mostly above about 28%, no sharp cut-off; inactive = mostly below about 22%
Mdm2-MdmX conf = confirmation of human Mdm2/MdmX interaction inhibitors | shares compounds with Mdm2-MdmX inh | Mdm2-MdmX binding, luminescent assay | inhibition, % at 8 µM | 10,000 tested, 55% active; in the data active = inhibition above about 40%
FLuc counter = full-length luciferase inhibition in Mdm2/MdmX counter-screen; shares compounds with Mdm2-MdmX inh; SaOS-2 full-length luciferase counterscreen, luminescence; inhibition, % at 8 µM; 6,200 tested, 77% active; AID 504607;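 active = mean inhibition at 8 µM reaching about 37%, which flags the compound as non-specific, limit read from the data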;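 also: p53-null SaOS-2 cells with luciferase driven by a doxycycline-inducible promoter; compound on cells about two nights before reading with doxycycline added after day one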
NTR1 ag confirm = confirmation of agonists of human NTR1. NTR1-U2OS beta-arrestin-GFP translocation imaging. 480 tested, 38% active. shares compounds with NTR1 ag. activation, % at 20 µM;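 active = mean activation at 20 µM of at least 40%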;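 also: 0% = DMSO without peptide and 100% = 100 nM NTR1 peptide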
* marks the source's active call; other numbers are inactive results; i = inactive; ? = inconclusive; nt = no result given.

SMILES | Bfl-1 A1 inh | Beta cell apopt | NTR1 ag | Mdm2-MdmX inh | 697 NFkB inh | Jurkat NFkB inh | 697 NFkB conf | others
COc1ccc(-c2cc(-c3cc(C)ccc3O)[nH]n2)cc1 | 1 | nt | 44* | -63 | 10 | 77* | nt | Jurkat NFkB conf=38;NTR1 ag confirm=14
COc1ccc(N2CCN(S(=O)(=O)c3c(C)n(C)c(=O)n(C)c3=O)CC2)cc1 | 0 | -6 | -2 | 15 | 17 | 2 | nt
Cc1ccc(S(=O)(=O)Nc2ccc3c4c(cccc24)CC3)c(C)c1 | -2 | 10 | 41* | 71* | -25 | 50* | nt | Jurkat NFkB conf=28;Mdm2-MdmX conf=60*;FLuc counter=53*;NTR1 ag confirm=0
COc1ccc(C(=O)N/N=C/c2cc3ccccc3[nH]c2=S)cc1 | 2 | 5 | 1 | 2 | 36* | 16 | 2
CC(/C=N/Nc1nc2ccccc2[nH]1)=C\c1ccccc1 | -3 | 17 | 4 | -173 | -335 | -224 | -191 | Jurkat NFkB conf=-91
O=C1CCN(S(=O)(=O)c2ccc(Cl)cc2)CC1 | 0 | -7 | 0 | 5 | -2 | -6 | nt
CC(Oc1cccc(Cl)c1)C(=O)N1CCN(c2ncccn2)CC1 (stereo not given) | -1 | -5 | 1 | 14 | 18 | -2 | nt
CC(=O)Nc1cccc(Oc2ccc3c(c2)C(=O)NC3=O)c1 | -1 | -4 | 0 | -11 | -11 | -9 | nt
CC(C)Cc1nnc(NC(=O)CN2C(=O)NC3(CCCC3)C2=O)s1 | 0 | -2 | -1 | 11 | 3 | -1 | nt
O=C(NCCc1ccccc1)C(=O)NCCC1CCCCN1S(=O)(=O)c1ccccc1 (stereo not given) | 0 | nt | 0 | 16 | 6 | 13 | nt
COc1ccc2nc(Nc3nc(CSc4nnnn4-c4ccccc4)cc(=O)[nH]3)nc(C)c2c1 | 0 | 3 | 3 | 49 | -3 | -9 | nt
CSC1=NC(C(Cl)(Cl)Cl)N=C(c2ccc(C)cc2)N1 (stereo not given) | 0 | 5 | 3 | 72* | -5 | 70* | nt | Jurkat NFkB conf=44;Mdm2-MdmX conf=70*;FLuc counter=67*
Cn1c(-c2ccc(F)c(F)c2)cc2onc(-c3ccccc3)c2c1=O | -5 | 10 | 0 | -236 | -183 | -180 | nt | Jurkat NFkB conf=-94
CC(=O)c1ccc(Nc2ccc(-c3ccccc3F)nn2)cc1 | -2 | 1 | 1 | -222 | -182 | -161 | nt | Jurkat NFkB conf=-121
CCCC(=O)NC(c1ccc(C)cc1)c1ccc2cccnc2c1O (stereo not given) | 1 | 112* | 7 | 81* | -10 | 52* | nt | Jurkat NFkB conf=86*;Mdm2-MdmX conf=87*;FLuc counter=53*
COc1ccc(-c2nnc(SCC(C)C)o2)cc1 | -4 | 1 | 1 | -209 | -196 | -189 | nt | Jurkat NFkB conf=-94
CCOC(=O)COc1ccc2nsnc2c1 | -2 | -2 | 0 | -12 | 5 | -6 | nt
Cc1cccc(N2CCN(S(=O)(=O)c3cc(-c4cc(C)no4)ccc3C)CC2C)c1 (stereo not given) | 1 | 30 | 3 | 50* | -26 | 64* | nt | Jurkat NFkB conf=32;Mdm2-MdmX conf=54*;FLuc counter=38*
CCOc1ccc(S(=O)(=O)NCc2ccncc2)cc1 | -1 | 116* | -1 | 6 | 100* | 72* | 93* | Jurkat NFkB conf=70*
Oc1ccccc1-c1cc(-c2ccco2)[nH]n1 | -1 | -3 | 1 | -54 | -17 | -26 | nt
COc1cccc(NC(=O)CSc2nnc(-c3ccc(C)cc3)o2)c1 | 0 | 0 | 1 | -279 | -30 | -185 | nt | Jurkat NFkB conf=-24
O=C(/C=C/c1ccccc1)Nc1cccc(C(=O)O)c1 | -9 | 2 | 0 | 68* | 82* | 82* | 79* | Jurkat NFkB conf=76*;Mdm2-MdmX conf=64*;FLuc counter=20
CN(C)CCCN(C(=O)c1ccc(S(=O)(=O)N2CCc3ccccc32)cc1)c1nc2ccc(Cl)cc2s1 | 1 | 4 | 4 | 15 | -2 | -5 | nt
O=C(CCl)N=c1sccn1Cc1ccccc1Cl | 4 | -5 | 14 | 99* | 104* | 91* | 94* | Jurkat NFkB conf=71*;Mdm2-MdmX conf=99*;FLuc counter=51*
NC(=O)c1ccccc1NC(=O)c1ccccc1Cl | 0 | -2 | 2 | 15 | 5 | -18 | nt
SMILES | Bfl-1 A1 inh | Beta cell apopt | NTR1 ag | Mdm2-MdmX inh | 697 NFkB inh | Jurkat NFkB inh | 697 NFkB conf | others
Cc1ccc(/C=C/C(=O)NCCc2cccc(Cl)c2)o1 | 2 | -4 | 0 | -20 | -23 | 6 | nt
Cc1cc(=O)oc2cc(OCCc3ccccc3)ccc12 | -1 | -5 | 8 | 42 | -297 | -78 | -263
OCC[C@@H]1C[C@@H](O)[C@H](O)[C@@]2(Cc3ccccc3O2)O1 | 0 | -4 | -1 | -4 | 13 | -3 | nt
COc1ccc(C(=O)O/N=C(\N)c2ccccc2)c(OC)c1 | -6 | 11 | -1 | 93* | -299 | -134 | -483 | Mdm2-MdmX conf=77*;FLuc counter=164*
N=c1c(C(=O)NCC2CCCO2)cc2c(=O)n3ccccc3nc2n1C1CCCCC1 (stereo not given) | 0 | 2 | 2 | 15 | -35 | -31 | nt
CCOc1ccc(NS(=O)(=O)c2cc(NC(=O)c3ccc(C)cc3)ccc2Cl)cc1 | -1 | 28 | 0 | 57* | -148 | 53* | nt | Jurkat NFkB conf=34;Mdm2-MdmX conf=67*;FLuc counter=64*
Cc1c(C(=O)OC/C(O)=C(\C#N)c2nc3ccccc3[nH]2)oc2ccccc12 | 0 | -12 | 1 | 23 | 25 | -7 | nt
COc1cc(Cl)nn(-c2ccccc2)c1=O | 0 | 0 | 4 | -6 | 9 | 11 | nt
Cc1nn(-c2ccccc2)c2c1c(C)c(CCC(=O)N1CCOCC1)c(=O)n2C | 0 | 2 | 0 | 4 | -6 | -3 | nt
O=C(Nc1nc2ccc(C(=O)N3CCCCC3)cc2s1)C1CCCCC1 | 0 | 33 | -1 | 51* | -72 | 60* | nt | Jurkat NFkB conf=19;Mdm2-MdmX conf=57*;FLuc counter=79*
COc1ccc(-c2cc3cc(F)ccc3cn2)cc1 | -5 | -3 | 4 | -144 | -255 | -6 | -263
Clc1cccc(Cl)c1/C=N/Nc1c(Cl)cncc1Cl | 0 | nt | 9 | 65* | -35 | 73* | nt | Jurkat NFkB conf=49;Mdm2-MdmX conf=64*;FLuc counter=22
Oc1ccccc1-c1cc(-c2cccc(F)c2)n[nH]1 | -5 | 7 | 19 | -141 | -222 | -155 | nt | Jurkat NFkB conf=-137
CCc1ccc(-c2cc(C(=O)N/N=C/c3c[nH]c4ccccc34)[nH]n2)cc1 | 0 | 15 | 19 | 62* | -47 | 60* | nt | Jurkat NFkB conf=-11;Mdm2-MdmX conf=51*;FLuc counter=101*
COc1ccc(NC(=O)C(=O)NCCC2CCCCN2S(=O)(=O)c2cccs2)cc1 (stereo not given) | 0 | nt | 2 | 52* | -27 | 61* | nt | Jurkat NFkB conf=35;Mdm2-MdmX conf=73*;FLuc counter=75*
CCCNC(=O)Cn1cnc2sc(C(=O)N3CCN(Cc4ccc5c(c4)OCO5)CC3)c(C)c2c1=O | 1 | -1 | 3 | 21 | -14 | 15 | nt
N/C(=N\OC(=O)COc1ccccc1)c1cccnc1 | -3 | -5 | -1 | -23 | -17 | -31 | nt
